Assay results as given in the supplement of paper PMC10646978.
± gives the standard deviation.

What was measured:
Settings in all cases: modulator concentration 10 µM
[1] = system: RAW-Dual (murine macrophage reporter line); assay: NF-kB reporter (SEAP) activity fold change vs agonist alone; higher = enhanced NF-kB activity
Outline: (§1)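 RAW-Dual murine macrophage reporter cells were plated at 50 000 per well in 384-well plates, pin-transferred compound to 10 μM final, and pre-incubated for 1 hour at 37 °C before a PRR agonist was added and the cells incubated overnight. NF-κB activity was read from supernatant SEAP with QUANTI-Blue at 620 nm absorbance, and IRF activity from Lucia luciferase with QUANTI-Luc by luminescence. Each signal was expressed as fold change by dividing by the mean agonist-only control on the same plate. Two replicate plates were averaged, with errors obtained by propagation.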

[2] = system: RAW-Dual (murine macrophage reporter line); assay: IRF reporter (Lucia luciferase) activity fold change vs agonist alone; higher = enhanced IRF activity
Outline: as §1

[3] = system: RAW-Dual (murine macrophage reporter line); assay: viability score (confluency relative to resting cells, overnight) (fraction); higher = more viable, active = viable (0.7 or more)
Outline: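 Compound was added at a final 10 μM to RAW-Dual macrophages in 384-well plates and left overnight. Confluency was imaged with IncuCyte, and two masks were generated in IncuCyte software over all imaged wells. Each viability score is confluency relative to resting cells, and a compound met the cutoff only when both masks were above 70% of resting cells.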

[4] = agonist: CpG ODN 1826 0.5 ug/mL

Row | SMILES | NF-kB reporter [1, 4] | NF-kB reporter ([1]; agonist: LPS 0.1 ug/mL) | NF-kB reporter ([1]; agonist: MPLA […]) | IRF reporter ([2]; agonist: 3'3'-cGAMP 10 ug/mL) | IRF reporter ([2]; agonist: LPS 0.1 ug/mL) | IRF reporter ([2]; agonist: MPLA […]) | viability score [3]
1 | COc1ccc2sc(C)[n+](CCCS(=O)(=O)[O-])c2c1 | 0.951 ± 0.088 | 1.08 ± 0.074 | 0.923 ± 0.064 | 0.923 ± 0.086 | 1.05 ± 0.12 | 1.1 ± 0.3 | 1 (active)
2 | O=C(Nc1ccc([N+](=O)[O-])cc1Cl)c1cc(Cl)ccc1O [Prestw-40] | 1.12 ± 0.28 | 0.92 ± 0.052 | 0.938 ± 0.068 | 0.873 ± 0.064 | 1.12 ± 0.24 | 0.832 ± 0.13 | 1.01 (active)
3 | CN1CC(=O)N2[C@H](c3ccc4c(c3)OCO4)c3[nH]c4ccccc4c3C[C@@H]2C1=O | 0.821 ± 0.2 | 1.05 ± 0.23 | 0.976 ± 0.056 | 0.869 ± 0.026 | 1.01 ± 0.24 | 0.922 ± 0.08 | 0.981 (active)
4 | CC(C)OCc1ccc(C(=O)Nc2nnc(C(C)C)s2)o1 | 0.988 ± 0.1 | 1 ± 0.079 | 0.961 ± 0.15 | 0.986 ± 0.051 | 1.11 ± 0.068 | 1.05 ± 0.08 | 1.01 (active)
5 | COc1ccc(C=Nn2cnnc2)cc1COc1cc(C)c(Cl)cc1C(C)C | 0.854 ± 0.088 | 0.761 ± 0.04 | 0.984 ± 0.095 | 1.21 ± 0.11 | 1.03 ± 0.06 | 1.3 ± 0.11 | 0.995 (active)
6 | CN(C/C=C/C#CC(C)(C)C)Cc1cccc2ccccc12.Cl | 1.15 ± 0.054 | 0.905 ± 0.072 | 0.913 ± 0.049 | 1.07 ± 0.068 | 0.817 ± 0.14 | 0.885 ± 0.19 | 0.702 (active)
7 | COc1c(O)cc(O)cc1O | 1.03 ± 0.095 | 1.08 ± 0.057 | 1.1 ± 0.047 | 1.07 ± 0.069 | 0.985 ± 0.078 | 1.02 ± 0.17 | 0.996 (active)
8 | COC(=O)C1=C(C)N(c2ccc(Br)cc2)C(=O)C1=Cc1ccc(O)cc1 | 1.12 ± 0.088 | 0.956 ± 0.1 | 0.93 ± 0.057 | 0.468 ± 0.035 | 1.31 ± 0.16 | 1.05 ± 0.065 | 1.01 (active)
9 | CCOC(=O)c1cc(-c2ccccc2)sc1NC(=O)C(C)(C)C | 0.798 ± 0.068 | 0.907 ± 0.055 | 1.2 ± 0.17 | 0.945 ± 0.055 | 1.3 ± 0.093 | 1.44 ± 0.17 | 1.02 (active)
10 | O=c1n(CCCN2CCN(c3cccc(Cl)c3)CC2)nc2ccccn12 [Prestw-292] | 0.813 ± 0.062 | 0.912 ± 0.067 | 0.899 ± 0.089 | 0.932 ± 0.041 | 1.19 ± 0.14 | 1.19 ± 0.24 | 1.06 (active)
11 | c1ccc(-c2cc3c4cccn4ccn3c2)cc1 | 1.03 ± 0.1 | 0.87 ± 0.068 | 0.848 ± 0.085 | 0.31 ± 0.029 | 1.29 ± 0.21 | 1.32 ± 0.39 | 1.04 (active)
12 | O=C1OC(=O)C2C3CCC(O3)C12 (centres undefined) | 1.66 ± 0.13 | 1.45 ± 0.15 | 2.06 ± 0.2 | 1.77 ± 0.076 | 1.65 ± 0.22 | 1.72 ± 0.38 | 0.94 (active)
13 | O=C(CCn1c(=O)oc2ccccc21)Nc1ccncc1 | 1.17 ± 0.068 | 1.04 ± 0.079 | 1.01 ± 0.033 | 0.996 ± 0.16 | 0.932 ± 0.045 | 0.949 ± 0.14 | 1 (active)
14 | CCOc1ccccc1OCCCCOc1cccc(Br)c1 | 0.728 ± 0.06 | 1.05 ± 0.075 | 0.968 ± 0.067 | 1.19 ± 0.031 | 1.49 ± 0.24 | 1.2 ± 0.2 | 1 (active)
15 | CC(=O)Nc1ccc(NC(=S)NC(=O)C=Cc2ccc(Cl)cc2Cl)cc1 | 0.64 ± 0.05 | 0.741 ± 0.059 | 0.933 ± 0.095 | 0.428 ± 0.031 | 1.33 ± 0.12 | 1.3 ± 0.22 | 1 (active)
16 | O=C1C(=CNCCN2CCOCC2)C(C(F)(F)F)=NN1c1nc2ccccc2s1 | 0.967 ± 0.079 | 1.01 ± 0.056 | 0.863 ± 0.06 | 0.947 ± 0.044 | 1.32 ± 0.17 | 0.98 ± 0.065 | 1.01 (active)
17 | O=C(CCc1ccc(O)cc1)c1c(O)cc(O)cc1OC1OC(CO)C(O)C(O)C1O (centres undefined) | 1.37 ± 0.33 | 0.943 ± 0.047 | 0.963 ± 0.072 | 0.961 ± 0.066 | 0.98 ± 0.18 | 1.02 ± 0.14 | 1.01 (active)
18 | COc1cc(C=Cc2nc3ccccc3nc2O)cc(OC)c1 | 1.06 ± 0.054 | 1.06 ± 0.099 | 1.09 ± 0.074 | 0.565 ± 0.029 | 0.834 ± 0.087 | 1.08 ± 0.29 | 0.872 (active)
19 | Nc1c2c(nc3ccccc13)CCCC2 [Prestw-329] | 0.919 ± 0.075 | 0.967 ± 0.084 | 1.24 ± 0.11 | 1 ± 0.057 | 1.55 ± 0.12 | 1.66 ± 0.14 | 1 (active)
20 | O=C(CCCn1nc(-c2ccc(F)cc2)ccc1=O)Nc1ccc(C(F)(F)F)cc1 | 0.89 ± 0.097 | 0.97 ± 0.055 | 1.05 ± 0.038 | 0.346 ± 0.038 | 1.01 ± 0.041 | 0.748 ± 0.15 | 0.99 (active)
21 | O=Cc1ccc(OCc2cccc([N+](=O)[O-])c2)c(Br)c1 | 0.777 ± 0.091 | 0.737 ± 0.057 | 1.09 ± 0.18 | 0.963 ± 0.045 | 1.4 ± 0.09 | 1.49 ± 0.12 | 1 (active)
22 | COc1cc2c(Nc3ccc(Br)cc3F)ncnc2cc1OCC1CCN(C)CC1 | 0.825 ± 0.04 | 1.01 ± 0.11 | 1.11 ± 0.094 | 0.975 ± 0.048 | 1.11 ± 0.17 | 1.29 ± 0.35 | 0.91 (active)
23 | COc1cccc(S(=O)(=O)N2CCCC(c3nnc(C(F)(F)F)o3)C2)c1 (centres undefined) | 0.892 ± 0.039 | 1.08 ± 0.09 | 1.03 ± 0.06 | 0.885 ± 0.041 | 1.11 ± 0.27 | 1.3 ± 0.36 | 1.02 (active)
24 | CN(C)CCOC(c1ccc(Cl)cc1)c1ccccn1.O=C(O)/C=C\C(=O)O (centres undefined) | 0.87 ± 0.12 | 1.14 ± 0.19 | 0.954 ± 0.073 | 0.752 ± 0.03 | 1.36 ± 0.27 | 1.15 ± 0.12 | 1 (active)
25 | O=c1ccc(-c2ccncc2)nn1CC1CCN(CC(F)(F)F)CC1 | 0.924 ± 0.046 | 0.973 ± 0.077 | 0.955 ± 0.051 | 0.858 ± 0.043 | 0.884 ± 0.07 | 0.832 ± 0.17 | 0.964 (active)
26 | CCOc1ccc2oc(-c3ccccc3)c(C(=O)N3CCN(C)CC3)c2c1 | 1.03 ± 0.052 | 1.09 ± 0.087 | 1.03 ± 0.05 | 1.05 ± 0.053 | 1.15 ± 0.13 | 1.26 ± 0.31 | 0.966 (active)
27 | Cc1cc2c(cc1S(N)(=O)=O)S(=O)(=O)CCC2 | 1.02 ± 0.094 | 1.03 ± 0.085 | 0.997 ± 0.022 | 1 ± 0.11 | 0.95 ± 0.044 | 0.891 ± 0.14 | 1 (active)
